# D2 antagonist – HTS Assay for Allosteric Antagonists of the Human D2 Dopamine Receptor: Primary Screen for Antagonists; HEK293 TREx D2 cells, calcium flux, dopamine EC80; D(2) dopamine receptor (Homo sapiens), P14416; inhibition, % at 10 µM; actives 2% (n = 340,000); in the data active = inhibition above about 30%; inactive = below that, where a call was filed; note: 0% is about no effect
# Target sequence (P14416 whole entry, looked up): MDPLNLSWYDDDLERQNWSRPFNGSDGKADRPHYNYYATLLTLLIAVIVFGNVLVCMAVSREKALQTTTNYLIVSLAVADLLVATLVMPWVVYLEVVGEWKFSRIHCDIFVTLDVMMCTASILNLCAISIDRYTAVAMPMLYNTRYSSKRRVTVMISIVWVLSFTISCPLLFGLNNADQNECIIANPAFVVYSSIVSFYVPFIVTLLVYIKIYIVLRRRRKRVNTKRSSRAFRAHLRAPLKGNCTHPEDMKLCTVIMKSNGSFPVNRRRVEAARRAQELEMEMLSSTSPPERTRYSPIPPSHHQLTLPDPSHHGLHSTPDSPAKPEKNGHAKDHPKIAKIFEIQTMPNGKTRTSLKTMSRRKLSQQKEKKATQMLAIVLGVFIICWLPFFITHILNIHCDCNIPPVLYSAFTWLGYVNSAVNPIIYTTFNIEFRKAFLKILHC
#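 In this primary screen, negative modulation is detected by tracking calcium flux after an EC80 dopamine challenge in inducible HEK293 T-REx D2 cells preexposed to test compound for 180 s.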
# D2 ag-1 – HTS Assay for Allosteric Agonists of the Human D2 Dopamine Receptor: Primary Screen for Agonists; D(2) dopamine receptor (Homo sapiens), P14416; actives 0.53% (n = 340,000); activation, % at 2 µM; HEK293 T-REx D2 cells, calcium flux agonist mode;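 active = activation over 3 SD above normal in the single-dose calcium agonist read, cut at about 30% in these data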; note: 0% is about no effect
#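 Tetracycline-induced HEK293 Trex cells with D2 receptor force-coupled to calcium signaling, plated overnight at 30 C and loaded with no-wash calcium dye. Calcium flux read kinetically for 180 s after compound addition; responses flag agonists.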
# D2 PAM-1 – HTS Assay for Positive Allosteric Modulators of the Human D2 Dopamine Receptor: Primary Screen for Potentiators; AID 485347, 2010; D(2) dopamine receptor (Homo sapiens), P14416; HEK293 T-REx D2, calcium flux, EC20 dopamine potentiation; potentiation, % at 10 µM; actives 0.34% (n = 340,000);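 active = potentiation over 3 SD above the plate norm, cut at about 30% in these data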; note: 0% is about no effect
#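 Tetracycline-induced HEK293 T-REx cells force-coupled to calcium signalling expressed D2; compounds were pin-added after a 10 s baseline, read kinetically 180 s, then an EC20 dopamine challenge followed with a further 180 s calcium read.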
# D2 ag-2 – Beta-Arrestin HTS for Positive Allosteric Modulators of the Human D2 Dopamine Receptor: Agonists; D(2) dopamine receptor (Homo sapiens), P14416; DiscoveRx PathHunter D2 beta-arrestin, luminescence, 90 min; 100% = 57 uM dopamine signal; activation, % (no concentration beside the values); actives 0.084% (n = 360,000); AID 624465, 2012; in the data active = activation above about 40%; inconclusive = between about 15% and that limit
#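 DiscoveRx PathHunter D2 beta-arrestin cells (2,100/well) attached overnight, then compound-stimulated 90 min at 37 C in HBSS/10 mM HEPES/0.1% Tween-20 buffer; beta-galactosidase complementation read by luminescence after 1 h at ambient temperature. Dopamine 57 uM final (EC100) as control.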
# D2 PAM-2 – Beta-Arrestin HTS for Positive Allosteric Modulators of the Human D2 Dopamine Receptor: Potentiators | D(2) dopamine receptor (Homo sapiens), P14416 | DiscoveRx D2 beta-arrestin cells, luminescence, 90 min; 100% = 57 uM dopamine signal | potentiation, % (concentration not given with the values) | actives 0.23% (n = 360,000); in the data active = potentiation above about 50%; inconclusive = mostly about 30% to 49%
#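 D2 cells co-treated with compound plus 50 nM dopamine (EC20) for 90 min at 37 deg C to detect potentiation. Beta-arrestin recruitment was read as enzyme-fragment luminescence after 1 h at ambient temperature. Full response was set by 57 uM dopamine.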
# B2AR arrestin – qHTS assay of beta-arrestin-biased ligands of beta2-adrenergic receptor; AID 492947, 2010; beta-arrestin recruitment to beta2AR, cell-based reporter; Potency, µM (doses to about 46.1 µM), for inactives: at the highest dose activation, hits mostly activators; actives 0.02% (n = 330,000); active = well fitted activation curve with a large enough effect; inconclusive = small, poorly fitted or top-dose-only effect;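 note: potency is the fitted concentration of half-maximal effect; 0% = DMSO controls and full agonism = EC100 isoproterenol or metaproterenol; nearly all actives have a fitted effect of over 65% in size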
# * = called active by the depositor; ? = inconclusive; nt = no result shown. In the library only some 2.4% were active in any assay of this set; here they are far more common.
SMILES,D2 antagonist,D2 ag-1,D2 PAM-1,D2 ag-2,D2 PAM-2,B2AR arrestin
CCCC(=O)Nc1nc2nc(-c3ccccc3)cc(=O)n2[nH]1,31.8*,0.0,3.0,-1.4,-6.5,0.0%
Cc1[nH]n2c(=O)cc(Cc3ccccc3)nc2c1C#N,41.6*,0.7,0.7,-2.6,-0.7,0.2%
O=c1nc2ccccc2c2n1CC(CN1CCN(c3ccc(F)cc3)CC1)N2 (stereo not drawn),-12.9,3.4,12.5,-3.0,-7.6,-0.1%
Cc1csc2nc(COC(=O)c3ccc(F)cc3)cc(=O)n12,nt,0.8,9.8,nt,nt,nt
COC(=O)C(C)Sc1ccc2nnc(CCNS(=O)(=O)c3ccccc3)n2n1 (stereo not drawn),36.9*,-0.7,6.9,5.8,-9.4,-0.4%
CN(C)c1ccc(/C=N/NC(=O)C(O)(c2ccccc2)c2ccccc2)o1,32.6*,-1.0,3.4,1.0,-8.2,-0.3%
O=C(N1CCOCC1)C12OC3CC(CC(C3)O1)O2,nt,nt,nt,-4.5,-1.9,nt
COc1cc(C(=O)Nc2ccc(C)cc2)c2ccccc2n1,1.9,-0.2,3.7,1.5,-1.5,0.5%
COc1ccc(Br)cc1C(=O)Nc1ccc(-c2nc3cc(Cl)ccc3o2)cc1,nt,-0.4,8.3,nt,nt,nt
CCc1cccc(CN2CCC(CNC(=O)Nc3ccc(Cl)cc3)CC2)c1,35.5*,-0.1,-17.4,-3.9,-20.9,-1.2%
O=C(OCCN1C(=O)c2cccc3c(N4CCOCC4)ccc(c23)C1=O)c1cccc(Cl)c1,34.6*,74.4*,-17.7,1.8,-29.0,0.0%
NS(=O)(=O)c1cccc(NC(=O)CC2(CC(=O)O)CCCC2)c1,4.9,-2.5,5.6,0.4,-2.4,0.2%
CC1=NN(C(N)=S)C(=O)C1N=Nc1cccc([N+](=O)[O-])c1 (stereo not drawn),11.4,0.1,-6.9,2.6,-5.6,?
O=C(NC12CC3CC(CC(C3)C1)C2)C1CCCN1C(=O)NC1CCCCC1 (stereo not drawn),-12.1,1.3,14.1,-1.5,-5.7,0.2%
CCCN(C(=O)c1cc(Cl)nc2ccccc12)C1CCS(=O)(=O)C1 (stereo not drawn),4.4,-0.2,5.2,5.1,-9.4,-0.2%
COc1cccc(N2CCN(c3nc(C)cc(=O)[nH]3)CC2)c1,-5.5,0.4,-5.8,-2.1,-8.9,-1.0%
CN(CC1CCN(CCc2cccc(C(F)(F)F)c2)CC1)C(=O)c1ccc(F)cc1F,64.5*,0.3,-24.8,-2.0,-3.1,-0.1%
O=C1COc2ccc(C(=O)COC(=O)c3ccc(Cl)cc3[N+](=O)[O-])cc2N1,8.8,-0.3,-0.9,?,51.6*,-0.2%
CCOC(=O)c1oc2ccc(S(=O)(=O)n3nc(-c4ccc(C)cc4)cc3N)cc2c1C,34.6*,0.3,1.6,-30.2,-0.1,-0.2%
CC(=O)c1ccccc1NS(=O)(=O)c1cc2c(cc1C)NC(=O)CO2,nt,0.3,-7.3,nt,nt,nt
Cc1ccc(-n2ncc(C#N)c2/N=C/N2CCN(C)CC2)cc1,37.3*,0.4,-25.8,-3.2,-44.7,-0.4%
C=CCOc1ccccc1CN(C(=O)CCl)c1ccc2c(c1)OCO2,33.0*,0.2,4.6,-3.8,-3.4,0.3%
O=C(Cc1ccc([N+](=O)[O-])cc1)N1CCCCCC1,-5.0,0.5,-2.0,0.7,-2.9,-0.1%
CCCn1nnc(NC(=O)c2cc(Br)ccc2OC)n1,-10.9,-1.2,-5.9,-1.2,-21.1,-2.0%
COc1ccc(N2CCN(CCCNC(=O)C3CCCN(S(=O)(=O)c4cnc[nH]4)C3)CC2)cc1 (stereo not drawn),-1.8,-1.0,33.8*,-3.8,-9.6,0.0%
SMILES,D2 antagonist,D2 ag-1,D2 PAM-1,D2 ag-2,D2 PAM-2,B2AR arrestin
NC(=O)C1CCN(Cc2ccc(OCc3ccccc3)cc2)CC1,-4.8,0.9,12.2,-6.0,-5.9,-0.2%
Cc1nnc(NS(=O)(=O)c2ccc(Br)cc2)s1,-6.3,1.2,5.3,-0.2,-1.7,-3.9%
Cc1ccc(Cl)cc1N1CCN(C(=O)CSc2nnc3n2C(C)(C)Cc2ccccc2-3)CC1,-11.6,-0.4,30.5*,1.5,6.5,-0.3%
Oc1cc2c(cc1CN1CCc3ccccc3C1)OCO2,32.6*,0.4,-17.3,-0.4,-21.3,0.0%
Cc1cccc(C(=O)NC(=S)NCc2ccccc2)c1,nt,nt,nt,-6.3,-7.9,nt
Cc1ccc(C(=O)Oc2cccc(NC(=O)c3ccco3)c2)cc1S(=O)(=O)N1CCC(C)CC1,-3.0,0.0,-4.0,-2.5,-6.4,0.5%
CC1CCCCN1C(=O)/C=C/c1ccccc1[N+](=O)[O-] (stereo not drawn),30.1*,0.1,13.7,-5.2,-2.6,-0.3%
Cc1ccc(S(=O)(=O)NC(C)C(=O)NC(C)c2cccs2)cc1 (stereo not drawn),-1.0,0.4,31.9*,-2.6,-3.1,-1.0%
Cc1ccc(NC(=O)COc2ccc(-n3cnnn3)cc2)cc1C,41.5*,0.0,18.6,1.7,-10.0,-0.3%
CCOC(=O)Cn1c(=O)oc2cc(S(=O)(=O)N3CCN(C(=O)c4ccco4)CC3)ccc21,-3.0,0.7,-10.5,?,5.5,0.1%
CCn1cc(C(=O)O)c(=O)c2cc(F)c(N3CCN(C(=S)NC(=O)c4ccccc4Br)CC3)cc21,5.8,-2.0,30.7*,-2.0,-10.1,-1.4%
CSC1=NSC2=NC(=O)/C(=C\c3coc4ccccc4c3=O)C(=N)N12,29.8,109.7*,-8.0,2.6,6.8,-1.7%
CN(Cc1ccccc1)C(=O)CC(=O)N(C)Cc1ccccc1,7.1,0.5,33.6*,1.5,-0.4,0.1%
CC(c1n[nH]c(=S)n1-c1ccccc1)N1CCCCC1 (stereo not drawn),70.7*,0.7,-7.3,1.8,1.6,0.1%
N#CC1=C(N)NC(SCc2ccc(Br)cc2)=C(C#N)C12CCCCC2,nt,nt,nt,4.2,-4.0,-0.3%
Clc1ccc(OCCN2CCCCC2)c(Cl)c1,72.2*,0.4,-20.6,-2.1,-26.9,-0.4%
Fc1ccccc1N1CCN(c2ncnc3c2nc2n3CCCCC2)CC1,nt,-0.8,6.2,nt,nt,nt
CC12CCC(C(=O)N(c3ccccc3Cl)C1=O)C2(C)C (stereo not drawn),-9.2,1.3,-1.4,2.8,6.1,-0.6%
Cc1onc(-c2ccccc2)c1C(=O)NNC(=O)c1ccccc1,1.8,-0.5,14.0,-5.6,0.0,-0.2%
CC(=O)OC1C(N2CCCCC2)c2c(ccc(/C=C/C(=O)N3CCCCC3)c2O)OC1(C)C (stereo not drawn),30.4*,0.4,4.5,1.1,1.1,-1.6%
CSc1cccc(NC(=O)/C=C/c2ccc(Cl)cc2)c1,69.8*,0.6,-21.1,-1.5,-9.4,0.9%

# Bioassay records deposited in PubChem by National Center for Advancing Translational Sciences (NCATS).
